Test results from the supplement of paper PMC8387472.

Experiments:
Assay in all cases: fraction of 1-bp insertions among edited reads; higher = more 1-bp insertion outcomes
Details in all cases: mESC; 2uM; 72 h treatment, harvest day 5
[1] = compound: Cc1cc(C)nc(SCC(=O)Nc2ncc(Cc3cccc4ccccc34)s2)n1
[2] = compound: Nc1cc(F)ccc1NC(=O)c1ccc(CNC(=O)/C=C/c2cccnc2)cc1 [Tucidinostat (Chidamide)]
[3] = compound: CCn1c(=O)c(-c2ccc(Cl)cc2Cl)cc2cnc(Nc3ccc(N4CCNCC4)c(F)c3)nc21
[4] = compound: CNc1ccc([N+](=O)[O-])c(Nc2ccc3[nH]ncc3c2)n1
[5] = compound: CO[C@H]1/C=C/O[C@@]2(C)Oc3c(C)c(O)c4c(O)c(c(/C=N/N5CCN(C6CCCC6)CC5)c(O)c4c3C2=O)NC(=O)/C(C)=C\C=C\[C@H](C)[C@H](O)[C@@H](C)[C@@H](O)[C@@H](C)[C@H](OC(C)=O)[C@@H]1C [Rifapentine]
[6] = compound: COc1ccccc1-c1cc(Nc2cccc(CS(N)(=O)=O)c2)ncn1
[7] = compound: C[C@@H]1CN(CC(=O)Nc2ccc3c(c2)Cc2cccc(-c4cc(=O)cc(N5CCOCC5)o4)c2S3)C[C@H](C)O1
[8] = compound: Cc1ccc(C(=O)NCCCCCC(=O)Nc2ccccc2N)cc1
[9] = compound: Cc1cccc(CC(=O)N2CCc3c2ccc(-c2cn(C)c4ncnc(N)c24)c3F)n1
[10] = compound: NC(=O)c1ccc2nc(-c3ccc(Oc4ccc(Cl)cc4)cc3)[nH]c2c1 [Chk 2 inhibitor II (BML-277)]

Target: 8.0 GCATGCGTGTTTTGGGACAATGTAGTATACATTTGGGAGGCTCTCAGCTTTTCCCAATAAA
- fraction of 1-bp insertions among edited reads [1]: 0.418
- fraction of 1-bp insertions among edited reads [2]: 0.257

Target: 45.0 (DMSO control at this site: 1-bp insertion 0.017, MH deletion 0.666, edited 0.101) TTACACAGCATGAACTGCTAGGTGATGATGTCAGATTCGGTTTTACTAACTTCTCCAAAAA
- fraction of 1-bp insertions among edited reads [3]: 0.0237
- fraction of 1-bp insertions among edited reads [4]: 0.0246
- fraction of 1-bp insertions among edited reads [5]: 0.0255
- fraction of 1-bp insertions among edited reads [6]: 0.037
- fraction of 1-bp insertions among edited reads [7]: 0.0735
- fraction of 1-bp insertions among edited reads [1]: 0.0352
- fraction of 1-bp insertions among edited reads [8]: 0.0235
- fraction of 1-bp insertions among edited reads [9]: 0.0353
- fraction of 1-bp insertions among edited reads [10]: 0.0266
- fraction of 1-bp insertions among edited reads [2]: 0.0198

Target: 34.0 (DMSO control at this site: 1-bp insertion 0.184, MH deletion 0.385, edited 0.103) ATTATAGGACCCTGAGGGAGCAGAGATGTGGGAATGGGGGCCGAGCCAATTGTGATGTAAG
- fraction of 1-bp insertions among edited reads [3]: 0.153
- fraction of 1-bp insertions among edited reads [4]: 0.199
- fraction of 1-bp insertions among edited reads [5]: 0.159
- fraction of 1-bp insertions among edited reads [6]: 0.169
- fraction of 1-bp insertions among edited reads [7]: 0.361
- fraction of 1-bp insertions among edited reads [1]: 0.165
- fraction of 1-bp insertions among edited reads [8]: 0.208
- fraction of 1-bp insertions among edited reads [9]: 0.197
- fraction of 1-bp insertions among edited reads [10]: 0.148
- fraction of 1-bp insertions among edited reads [2]: 0.184

Target: 32.0 (DMSO control at this site: 1-bp insertion 0.03, MH deletion 0.85, edited 0.898) AGAAGTCCAGGATCAGGGGGACTGGGGTCGGGAGGGTGGGGCAGGAAGGAAGCCAGAATCA
- fraction of 1-bp insertions among edited reads [3]: 0.0112
- fraction of 1-bp insertions among edited reads [4]: 0.0188
- fraction of 1-bp insertions among edited reads [5]: 0.0121
- fraction of 1-bp insertions among edited reads [6]: 0.012
- fraction of 1-bp insertions among edited reads [7]: 0.0185
- fraction of 1-bp insertions among edited reads [1]: 0.018
- fraction of 1-bp insertions among edited reads [8]: 0.0164
- fraction of 1-bp insertions among edited reads [9]: 0.0245
- fraction of 1-bp insertions among edited reads [10]: 0.0134
- fraction of 1-bp insertions among edited reads [2]: 0.0163

Target: 21.0 CGATTGAGAGTCAAACGGGCCAGAAAACTCCGGGAACGGGCCAGAAAACTCCGGGGCATGG
- fraction of 1-bp insertions among edited reads [4]: 0.026
- fraction of 1-bp insertions among edited reads [5]: 0.0143
- fraction of 1-bp insertions among edited reads [6]: 0.0287
- fraction of 1-bp insertions among edited reads [7]: 0.0355
- fraction of 1-bp insertions among edited reads [1]: 0.0108
- fraction of 1-bp insertions among edited reads [8]: 0.0393
- fraction of 1-bp insertions among edited reads [10]: 0.0251
- fraction of 1-bp insertions among edited reads [2]: 0.0194

Target: 40.0 (DMSO control at this site: 1-bp insertion 0.072, MH deletion 0.192, edited 0.189) GCGAATCAACTGTTCAACAACAGCAGCAGCCACCTGGAGGACTACAGTGGCCTGTCCGTGT
- fraction of 1-bp insertions among edited reads [3]: 0.0675
- fraction of 1-bp insertions among edited reads [4]: 0.0835
- fraction of 1-bp insertions among edited reads [5]: 0.0737
- fraction of 1-bp insertions among edited reads [6]: 0.076
- fraction of 1-bp insertions among edited reads [7]: 0.124
- fraction of 1-bp insertions among edited reads [1]: 0.0746
- fraction of 1-bp insertions among edited reads [8]: 0.0721
- fraction of 1-bp insertions among edited reads [9]: 0.0741
- fraction of 1-bp insertions among edited reads [10]: 0.0639
- fraction of 1-bp insertions among edited reads [2]: 0.0778

Target: 35.0 (DMSO control at this site: 1-bp insertion 0.01, MH deletion 0.72, edited 0.098) CCACTTTTAGAGAGGGTGAAAATCATCAGTTATCATCAGGGCAACAAATTGCTTTCTCCTA
- fraction of 1-bp insertions among edited reads [3]: 0.0264
- fraction of 1-bp insertions among edited reads [4]: 0.00485
- fraction of 1-bp insertions among edited reads [5]: 0.0103
- fraction of 1-bp insertions among edited reads [6]: 0.0267
- fraction of 1-bp insertions among edited reads [7]: 0.125
- fraction of 1-bp insertions among edited reads [1]: 0.0279
- fraction of 1-bp insertions among edited reads [8]: 0.0384
- fraction of 1-bp insertions among edited reads [9]: 0.0134
- fraction of 1-bp insertions among edited reads [10]: 0.0163
- fraction of 1-bp insertions among edited reads [2]: 0.0535

Target: 43.0 (DMSO control at this site: 1-bp insertion 0.134, MH deletion 0.714, edited 0.104) AGTTTAACTTACTCCGGCCAAAAAAGAACTGCACCTCTGGAGCGGGTTAGTGGTGGTGGTA
- fraction of 1-bp insertions among edited reads [3]: 0.0588
- fraction of 1-bp insertions among edited reads [4]: 0.0932
- fraction of 1-bp insertions among edited reads [5]: 0.0993
- fraction of 1-bp insertions among edited reads [6]: 0.101
- fraction of 1-bp insertions among edited reads [7]: 0.118
- fraction of 1-bp insertions among edited reads [1]: 0.0918
- fraction of 1-bp insertions among edited reads [8]: 0.0831
- fraction of 1-bp insertions among edited reads [9]: 0.0629
- fraction of 1-bp insertions among edited reads [10]: 0.1
- fraction of 1-bp insertions among edited reads [2]: 0.0828

Target: 20.0 (DMSO control at this site: 1-bp insertion 0.349, MH deletion 0.138, edited 0.084) TACAGGTGTAGACTGGTTACGTGGCTGCGGAATTGACTGGTTACGTGGCTGCGGAATTTTG
- fraction of 1-bp insertions among edited reads [3]: 0.317
- fraction of 1-bp insertions among edited reads [4]: 0.438
- fraction of 1-bp insertions among edited reads [5]: 0.293
- fraction of 1-bp insertions among edited reads [6]: 0.345
- fraction of 1-bp insertions among edited reads [7]: 0.47
- fraction of 1-bp insertions among edited reads [1]: 0.3
- fraction of 1-bp insertions among edited reads [8]: 0.315
- fraction of 1-bp insertions among edited reads [9]: 0.355
- fraction of 1-bp insertions among edited reads [10]: 0.233
- fraction of 1-bp insertions among edited reads [2]: 0.348

Target: 27.0 CCAGAATTAGAACATATCATCTGGACCCTTTTCCATCTGGACCCTTTTCCAGCACACCCTG
- fraction of 1-bp insertions among edited reads [4]: 0.13
- fraction of 1-bp insertions among edited reads [5]: 0.109
- fraction of 1-bp insertions among edited reads [6]: 0.108
- fraction of 1-bp insertions among edited reads [1]: 0.124
- fraction of 1-bp insertions among edited reads [8]: 0.149
- fraction of 1-bp insertions among edited reads [2]: 0.137
